The text below walks through data of PubChem BioAssay (NCI).

About 79,000 compounds went through this panel and 15% of them were active in at least one assay; those are over-represented in the sample as a whole. A number with no mark means an inactive call. Activity calls are given as the source filed them. Cut-off read from the data, not from the text of the source: active = growth inhibition above about 70%; inactive = the rest.

The nature of the first assay: NCI Yeast Anticancer Drug Screen. Data for the bub3 strain (AID 167). To be noted: S. cerevisiae bub3 mutant strain, at 5.0 µM (retest, dose inferred, filed as 0.5), hits give high values. In a few lines: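 Growth of a checkpoint-deficient yeast mutant is measured after compound exposure. Values represent inhibition relative to vehicle.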
As for `N#CC(c1ccc(Cl)cc1)c1ccc([N+](=O)[O-])cc1` (configuration not stated), the growth inhibition was 2%.

In the case of `O=C(CC(=O)c1ccccc1NC1=Cc2ccccc2C(=O)C1=O)C(=O)NC1=C(Cl)C(=O)c2ccccc2C1=O`, the growth inhibition was 14%.

Regarding `O=S(=O)(Nc1ccc2c3c(cccc13)C=C2)c1ccccc1`, the growth inhibition is -1%.

In the case of `CC(=O)c1cccc(NC(=O)C(=O)NNc2n[nH]c(=S)n2N)c1`, the growth inhibition is -19%.

For the compound `Nc1ncc(C(=O)c2ccccc2)cc1[N+](=O)[O-]`, the growth inhibition was -76%.

For the compound `COc1ccc2cc(C3CCCC3(C)CC(=O)O)ccc2c1` (configuration not stated), the growth inhibition is 2%.

For the compound `CNc1ccc(N=O)cc1`, the growth inhibition is 25%.

Take `S=c1sc2nc(Cl)nc(Cl)c2s1`: the growth inhibition was 100% (active).

As to `CC(=O)O/C=C1\c2ccccc2CCC1c1ccc2ccccc2c1` (configuration not stated), the growth inhibition is 5%.

`CC1(C)C2CCC(C2)C1OC(=O)c1ccccc1C(=O)O` (configuration not stated): the growth inhibition was -2%.

For `Cc1cc(=O)oc2c3c(ccc12)OC(c1ccc(Br)cc1)CC3=O` (configuration not stated), the growth inhibition was 24%.

Turning to `Cc1cc(N(CCOS(C)(=O)=O)CCOS(C)(=O)=O)ccc1C=Nc1cccc(Cl)c1`, the growth inhibition is 0%.

On to `CN(C)CCOc1cc2c(c3ccccc13)-c1ccccc1C2O` (configuration not stated), for which the growth inhibition was 2%.

On to `NC(=S)C(=Nc1ccccc1F)Nc1ccccc1F`, for which the growth inhibition is -1%.

As to `CCCCOc1ccc(NC(=S)Nc2ccc(OCCN(CC)CC)cc2)cc1`, the growth inhibition was 3%.

On to `CC1CCN(CC(=O)N2c3ccccc3Sc3cc4ccccc4cc32)CC1`, for which the growth inhibition is -4%.

On to `CC(C)C1COC(c2ccc3ccccc3c2-c2c(O[Si](C)(C)C(C)(C)C)ccc3ccccc23)=N1` (configuration not stated), for which the growth inhibition was 8%.

Take `CN(C)c1ccc(/C=C(\C#N)c2cccc(Cl)c2)cc1`: the growth inhibition was 5%.

As to `CCN(CC)CCNc1ccc(C)c2oc3ccc(O)cc3c(=O)c12`, the growth inhibition is -4%.

As for `CN(C)CC1CCc2c(ccc3ccccc23)C1=O` (configuration not stated), the growth inhibition was 19%.

Take `C[C@]12CCC(=O)C=C1CC[C@@H]1[C@@H]2[C@@H](O)C[C@@]2(C)[C@H]1CC[C@]2(O)C(=O)COC(=O)CCC1CCCC1`: the growth inhibition was 51%.

Consider `O=C(CSc1nnc(Cc2ccccc2)o1)Nc1ccc(Cl)cc1[N+](=O)[O-]`, for which the growth inhibition is -10%.

As to `Cc1cccc2c1Oc1ccccc1C2N1C(=O)/C(=C/c2ccccc2Cl)SC1=S` (configuration not stated), the growth inhibition was 99% (active).

Still in this assay, the particulars now being: S. cerevisiae bub3 mutant strain, at 50.0 µM (retest, dose inferred, filed as 5.0), hits give high values.
Turning to `Cc1cn(C2CC(Br)C(COC(c3ccccc3)(c3ccccc3)c3ccccc3)O2)c(=O)[nH]c1=O` (configuration not stated), the growth inhibition is 99% (active).

In the case of `CC1CCN(CCOC(=O)C(c2ccccc2)C2C=CCCC2)C1` (configuration not stated), the growth inhibition is 55%.

As for `C=CC(c1ccccc1)[C@@]1(OC(C)=O)C(=O)C(=O)OC1C1COC(C)(C)O1` (some centres not stated), the growth inhibition is 100% (active).

As to `CC(C)S(=O)(=O)ON1C(=O)c2ccc(N(C)C)cc2C1=O`, the growth inhibition is 48%.

For `CCCC(Sc1ccccc1)c1ccccc1NC(C)=O` (configuration not stated), the growth inhibition was 41%.

In the case of `Oc1c(C(Nc2ccccn2)c2ccccc2)ccc2cccnc12` (configuration not stated), the growth inhibition is 97% (active).

With `CC(=O)NC1=C(Cl)C(=O)c2ccccc2C1=O`, the growth inhibition was 99% (active).

Take `CC1OC(c2ccc3c(c2)OCO3)OC1C` (configuration not stated): the growth inhibition was -23%.

As to `CN(C)CC(CN1CCCC1)C(=O)c1ccccc1` (configuration not stated), the growth inhibition was 39%.

As for `O=S(=O)(O)c1ccc2c(c1)C1C(C3C2C2(Cl)C(Cl)=C(Cl)C3(Cl)C2(Cl)Cl)C2(Cl)C(Cl)=C(Cl)C1(Cl)C2(Cl)Cl` (configuration not stated), the growth inhibition is 91% (active).

With `Cc1cc(Cl)nc2ccc(Cc3ccc4nc(Cl)cc(C)c4c3)cc12`, the growth inhibition was 13%.

`CC1CCC2(C)C(CC=C(C=O)C2(O)C=O)C12CO2` (configuration not stated): the growth inhibition was 54%.

As for `Cc1c(C)c(C)c(C(=O)c2ccccc2C(=O)NCCSC(C)(C)C)c(C)c1C`, the growth inhibition was 33%.

`O=[N+]([O-])C(=C1Nc2ccccc2N1)C(Cl)=C(Cl)Cl`: the growth inhibition was 12%.

Regarding `CCCCNc1ccc(C(=O)OC2CCN(C)CC2)c(Cl)c1`, the growth inhibition was 97% (active).

For the compound `CC(C)(C)OC(=O)c1ccc(NCC2=C(Br)C(=O)C=CC2=O)cc1`, the growth inhibition is 96% (active).

Take `N#CC(c1ccc(Cl)cc1)c1ccc([N+](=O)[O-])cc1` (configuration not stated): the growth inhibition was 86% (active).

With `O=C(CC(=O)c1ccccc1NC1=Cc2ccccc2C(=O)C1=O)C(=O)NC1=C(Cl)C(=O)c2ccccc2C1=O`, the growth inhibition was 94% (active).

As to `O=S(=O)(Nc1ccc2c3c(cccc13)C=C2)c1ccccc1`, the growth inhibition is 98% (active).

Consider `CC(=O)c1cccc(NC(=O)C(=O)NNc2n[nH]c(=S)n2N)c1`, for which the growth inhibition was 95% (active).

Turning to `Nc1ncc(C(=O)c2ccccc2)cc1[N+](=O)[O-]`, the growth inhibition is -58%.

In the case of `COc1ccc2cc(C3CCCC3(C)CC(=O)O)ccc2c1` (configuration not stated), the growth inhibition is 2%.

Turning to `CNc1ccc(N=O)cc1`, the growth inhibition is 98% (active).

In the case of `S=c1sc2nc(Cl)nc(Cl)c2s1`, the growth inhibition was 100% (active).

Take `CC(=O)O/C=C1\c2ccccc2CCC1c1ccc2ccccc2c1` (configuration not stated): the growth inhibition is 4%.

Take `CC1(C)C2CCC(C2)C1OC(=O)c1ccccc1C(=O)O` (configuration not stated): the growth inhibition is 26%.

On to `Cc1cc(=O)oc2c3c(ccc12)OC(c1ccc(Br)cc1)CC3=O` (configuration not stated), for which the growth inhibition is 23%.

Turning to `Cc1cc(N(CCOS(C)(=O)=O)CCOS(C)(=O)=O)ccc1C=Nc1cccc(Cl)c1`, the growth inhibition was 15%.

With `CN(C)CCOc1cc2c(c3ccccc13)-c1ccccc1C2O` (configuration not stated), the growth inhibition is 34%.

On to `NC(=S)C(=Nc1ccccc1F)Nc1ccccc1F`, for which the growth inhibition was 81% (active).

Turning to `CCCCOc1ccc(NC(=S)Nc2ccc(OCCN(CC)CC)cc2)cc1`, the growth inhibition is 54%.

As to `CC1CCN(CC(=O)N2c3ccccc3Sc3cc4ccccc4cc32)CC1`, the growth inhibition is 7%.

Consider `CC(C)C1COC(c2ccc3ccccc3c2-c2c(O[Si](C)(C)C(C)(C)C)ccc3ccccc23)=N1` (configuration not stated), for which the growth inhibition was 8%.

On to `CN(C)c1ccc(/C=C(\C#N)c2cccc(Cl)c2)cc1`, for which the growth inhibition is 14%.

On to `CCN(CC)CCNc1ccc(C)c2oc3ccc(O)cc3c(=O)c12`, for which the growth inhibition is 41%.

As to `CN(C)CC1CCc2c(ccc3ccccc23)C1=O` (configuration not stated), the growth inhibition was 82% (active).

As for `C[C@]12CCC(=O)C=C1CC[C@@H]1[C@@H]2[C@@H](O)C[C@@]2(C)[C@H]1CC[C@]2(O)C(=O)COC(=O)CCC1CCCC1`, the growth inhibition is 95% (active).

In the case of `O=C(CSc1nnc(Cc2ccccc2)o1)Nc1ccc(Cl)cc1[N+](=O)[O-]`, the growth inhibition is 64%.

On to `Cc1cccc2c1Oc1ccccc1C2N1C(=O)/C(=C/c2ccccc2Cl)SC1=S` (configuration not stated), for which the growth inhibition was 74% (active).
